Test results taken from PubChem BioAssay (NCATS).
Several values for one entry are separate records, joined by “and”; a condition that tells them apart may be missing. Identical values can stand only once. Results filed as inconclusive are left out. A number with no mark means an inactive call. Activity calls are given as the source filed them. Calls follow the shape of the dose curve; as a rule, active = well fitted inhibition curve with a large enough effect; inconclusive = small, poorly fitted or top-dose-only effect; inactive = flat fitted curve, though single readings scatter.

tested on: KB-3-1; assay: Cytotoxic Profiling of Annotated Libraries Using Quantitative High-Throughput Screening (AID 1296008); details: Five cell lines viability, CellTiter-Glo ATP luminescence, 48-72 h; max response: hits give low values; also: nearly all actives have a fitted effect of over 60% in size
How it was run: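 Compounds were pin-transferred onto cells and incubated 48 or 72 hr at 37 degree Celsius, 95% humidity. CellTiter-Glo was added, plates sat 10 min at room temperature, then ATP-coupled luminescence was imaged as the viability read-out.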
% is scaled to controls: 0 for no effect and ±100 for the full control effect; potency is read from the fitted curve at half-maximal effect.

SMILES	max response	Potency
CN(C)CCCCCCN(C)C (tested in a mixture with another compound)	0.743%	–
Cc1ccccc1-n1c(CF)nc2ccc(N)cc2c1=O	-0.0685%	–
C[C@]12CC[C@H]3[C@@H](CCC4=C(O)C(=O)CC[C@@H]43)[C@@H]1CC[C@@H]2OC(=O)CCC1CCCC1	-5.37%	–
Oc1ccc2c3c1O[C@H]1[C@@H](O)CC[C@@]4(O)[C@@H](C2)N(CC2CCC2)CC[C@]314	4.11%	–
[H+].[H+].[Hg+2].[O-]B([O-])[O-].[c-]1ccccc1	–	8200 nM (active)
NCC[C@H](O)C(=O)N[C@@H]1C[C@H](N)[C@@H](O[C@H]2O[C@H](CN)[C@@H](O)[C@H](O)[C@H]2N)[C@H](O[C@@H]2O[C@H](CO)[C@@H](O)[C@H]2O)[C@H]1O	11%	–
CC(=O)O[C@H]1C[C@H](O[C@H]2[C@@H](O)C[C@H](O[C@H]3[C@@H](O)C[C@H](O[C@H]4CC[C@@]5(C)[C@H](CC[C@@H]6[C@@H]5C[C@@H](O)[C@]5(C)[C@@H](C7=CC(=O)OC7)CC[C@]65O)C4)O[C@@H]3C)O[C@@H]2C)O[C@H](C)[C@H]1O[C@@H]1O[C@H](CO)[C@@H](O)[C@H](O)[C@H]1O	–	164 nM (active)
C[C@]12C[C@H]3S[C@H]3C[C@@H]1CC[C@@H]1[C@@H]2CC[C@]2(C)[C@@H](O)CC[C@@H]12	5.47%	–
C[C@]12CCC(=O)C=C1C=C[C@@H]1[C@@H]2CC[C@@]2(C)[C@H]1CC[C@@]2(O)CCC(=O)O	17.7%	–
CCC/C=C/C=C/C(=O)O[C@H]1/C(=C/C(=O)OC)C[C@H]2C[C@H]([C@@H](C)O)OC(=O)C[C@H](O)C[C@@H]3C[C@H](OC(C)=O)C(C)(C)[C@](O)(C[C@@H]4C/C(=C/C(=O)OC)C[C@H](/C=C/C(C)(C)[C@]1(O)O2)O4)O3	0.184%	–
C[C@@H](CO)NC(=O)[C@@H]1C=C2c3cccc4[nH]cc(c34)C[C@H]2N(C)C1	1.7%	–
CC(=O)Oc1ccc2c3c1O[C@H]1[C@@H](OC(C)=O)C=C[C@H]4[C@@H](C2)N(C)CC[C@@]341	-5% and 2.33%	–
CCN1C[C@]2(COC)[C@H](O)C[C@H](OC)[C@@]34[C@@H]5C[C@@]6(O)[C@H](OC(=O)c7ccccc7)[C@@H]5[C@@](OC(C)=O)([C@@H]([C@H](OC)[C@H]23)[C@@H]14)[C@@H](O)[C@@H]6OC	2.56%	–
C=C[C@H]1CN2CC[C@H]1C[C@H]2[C@H](OC(=O)OCC)c1ccnc2ccc(OC)cc12	4.99%	–
O=C1C[C@@H]2OCC=C3CN4CC[C@]56c7ccccc7N1[C@H]5[C@H]2[C@H]3C[C@H]46 (tested in a mixture with another compound)	0.545% and 11.6%	–
C[N+]1(C)[C@@H]2CC[C@H]1CC(OC(=O)c1c[nH]c3ccccc13)C2 (some centres undefined)	-6.15%	–
Cc1cc(C)cc(C(=O)OC2C[C@H]3CC[C@@H](C2)N3C)c1 (some centres undefined)	-7.52%	–
CN(C)[C@@H]1C(=O)C(C(N)=O)=C(O)[C@@]2(O)C(=O)C3=C(O)c4c(O)ccc(Cl)c4[C@@](C)(O)[C@H]3C[C@@H]12	2.99%	–
C[C@@H]1[C@@H]2Cc3ccc(O)cc3[C@@]1(C)CCN2CC1CC1	-3.25%	–
CN1[C@H]2CC[C@@H]1[C@@H](C(=O)O)[C@@H](OC(=O)c1ccccc1)C2	17.1% and -20.4%	–

SMILES	max response	Potency
O=C1OC2(c3cc(Br)c(O)cc3Oc3c2cc(Br)c(O)[c]3[Hg])c2ccccc21 (centres undefined)	6.88%	–
CC[C@H]1[C@@H]2C[C@H]3[C@@H]4N(C)c5ccccc5[C@]45C[C@@H](C2[C@H]5O)N3[C@@H]1O (some centres undefined)	-5.46%	–
CC(C)[C@@]1(NC(=O)[C@@H]2C[C@@H]3c4cccc5[nH]cc(c45)C[C@H]3N(C)C2)O[C@@]2(O)[C@@H]3CCCN3C(=O)[C@H](Cc3ccccc3)N2C1=O	25.3% and -16.4%	–
[S]=[Sb](=[S])[S][Sb](=[S])=[S]	2.26%	–
CCCCC[C@@H](O)C1C(=O)OC(C)[C@H](O)/C=C/C=C/C=C/C=C/C=C(\C)C(O)C(O)C(O)C[C@H](O)C[C@H](O)C[C@H](O)C[C@H](O)C[C@@H]1O (some centres undefined)	-4.4% and -1.2%	–
CCN(CC)C(=O)N[C@H]1C[C@@H]2c3cccc4[nH]cc(c34)C[C@H]2N(C)C1	-7.12%	–
CCCCCCC(=O)O[C@H]1CC[C@H]2[C@@H]3CC[C@H]4CC(=O)C=C(C)[C@]4(C)[C@H]3CC[C@]12C	-2.21%	–
CC(=O)O[C@H]1CC[C@@]2(C)C(=CC[C@@H]3[C@@H]2CC[C@]2(C)C(=O)CC[C@@H]32)C1	-3.08%	–
OC[C@@H](O)[C@H]1O[C@@H]2O[C@@H](C(Cl)(Cl)Cl)O[C@@H]2[C@H]1O	1.39%	–
O=C(C[C@@H]1NCCC[C@H]1O)Cn1cnc2cc(Br)c(Cl)cc2c1=O	-0.356%	–
CCNCC(O)c1cccc(O)c1 (centres undefined)	6.6%	–
Clc1ccc(C(Cn2ccnc2)OCc2csc3c(Cl)cccc23)c(Cl)c1 (centres undefined)	-3.27%	–
C[C@@H](Cc1ccccc1)N(C)C	9.66%	–
CCN(CC)CCO[C@H]1CC[C@@]2(C)C(=CC[C@@H]3[C@@H]2CC[C@]2(C)C(=O)CC[C@@H]32)C1	-11.5%	–
C[C@H]1CC[C@]2(NC1)O[C@H]1C[C@H]3[C@@H]4CC[C@H]5C[C@@H](O)CC[C@]5(C)[C@H]4CC[C@]3(C)[C@H]1[C@@H]2C	-2.2%	–
C[C@]12CC[C@H](O)C[C@H]1CC[C@@H]1[C@@H]2CC[C@]2(C)[C@@H](c3ccc(=O)oc3)C[C@H]3O[C@]132	–	1840 nM (active)
C[C@]12C=CC(=O)C=C1CC[C@@H]1[C@@H]2CC[C@]2(C)OC(=O)CC[C@@H]12	5.64%	–
O=c1ccc2cc(O[C@@H]3O[C@H](CO)[C@@H](O)[C@H](O)[C@H]3O)c(O)cc2o1	-2.51%	–
COc1ccc(OC)c([C@@H](O)[C@H](C)N)c1	-0.699%	–
